This note sets out measurements from PubChem BioAssay (EPA / NIEHS).

Molecules are shown by their SMILES. Some structures have more than one record in an assay (separate samples or runs), and their calls can disagree. Active and inactive are the calls of the source. Rule for the calls: active = hit-call score of the fitted dose curve at least 0.9, where 1 is the maximum; inactive = score below 0.9.

Read-out in this experiment: Plasminogen activator inhibitor-1 (PAI1), SERPINE1 (gene 5054)
Briefly: BSK_BE3C_PAI1: BioMAP Diversity Plus: BE3C Assay for Plasminogen activator inhibitor-1 (PAI1) Biomarker Activity (AID 2283037). To be noted: primary human bronchial epithelial cells; actives raise or lower the signal. Here is the method:
BSK_BE3C is a cell-based, multiplexed-readout assay that uses bronchial epithelial cell, a human lung primary cell, with measurements taken at 24 hours after chemical dosing in a 96-well plate.BSK_BE3C_PAI1 is an assay component measured in the BSK_BE3C assay. It measures PAI-1 antibody related to regulation of gene expression using ELISA technology.Data from the assay component BSK_BE3C_PAI1 was analyzed into 1 assay endpoint. This assay endpoint, BSK_BE3C_PAI1, was analyzed with bidirectional fitting relative to DMSO as the negative control and baseline of activity. Using a type of binding reporter, gain or loss-of-signal activity can be used to understand changes in the signaling as they relate to the gene SERPINE1. Furthermore, this assay endpoint can be referred to as a primary readout, because this assay has produced multiple assay endpoints where this one serves a signaling function. To generalize the intended target to other relatable targets, this assay endpoint is annotated to the cytokine intended target family, where the subfamily is plasmogen activator inhibitor.
The levels of cell surface (or secreted, indicated by the prefix "s") biomarker endpoints were measured by ELISA. Overt cytotoxicity to cells in confluent adherent cultures (all systems other than the BT system) was assessed by measuring total protein levels using sulforhodamine B (SRB) staining in parallel cultures at the time of biomarker measurements, indicated as SRB endpoints. For proliferation assays for adherent cell types, individual cell types are cultured at sub-confluence and relative cell numbers quantified by SRB staining at time points optimized for each system (48 h: 3C and CASM3C systems; 72 h: BT and HDF3CGF systems; 96 h: SAg system). SRB was performed by staining cells with 0.1% SRB after fixation with 10% TCA and reading wells at 560 nm.Viability and proliferation of PBMC (T cells) was quantified by Alamar Blue reduction for the SAg and BT systems. For PBMC viability (referred to as PBMC Cytotoxicity within the assay endpoint names), cells were plated (75,000/well in a 96-well plate) and then chemical samples added for 1 h before addition of activators, SEB and TSST-1 (20 ng/mL final concentration each). Cells were incubated for 90 h. Then, Alamar Blue (20 uL/well) (Invitrogen, Cat DAL1100) was added for 6 h, and the plates were read with a fluorescence microplate reader at 546/580 nm (excitation/emission). For PBMC proliferation, cells were plated and activated as above but incubated for only 16 h prior to addition of Alamar Blue. Plates were read after 6 h.
As for `CCC(C)OC(=O)N1CCCCC1CCO` (stereo not given), the outcome was inactive.
The same measure, in the same setting: the entry for `COC(=O)c1cccc(C)c1S(=O)(=O)NC(=O)Nc1nc(OCC(F)(F)F)nc(N(C)C)n1` is “inactive”; for `c1ccc2[nH]c(-c3cscn3)nc2c1` it is “inactive”; for `CCCCC(CC)COC(=O)c1ccccc1C(=O)O` (stereo not given) it is “inactive”.
Turning to `O=C(Nc1ccc([N+](=O)[O-])cc1Cl)c1cc(Cl)ccc1O`, the outcome was inactive.
Take `COC(=O)c1ccc(CNS(C)(=O)=O)cc1S(=O)(=O)NC(=O)Nc1nc(OC)cc(OC)n1`: the result was inactive.
Consider `CN(C)C(=O)Nc1ccc(Cl)c(Cl)c1`, for which the outcome was inactive.
One may read the AC50 as the midpoint of the concentration-response curve, whichever way the signal moves. Take `CC(C)CCCCCCc1ccc(O)cc1`: the concentration at half-maximal activity (AC50) was 31 µM (active).
For `CCNc1nc(N)nc(Cl)n1`, the outcome was inactive.
Take `CC(C)(c1ccc(O)cc1)c1ccc(O)cc1`: the AC50 was 24.3 µM (active) and the outcome was inactive.
Take `CCCCOC(=O)C(C)Oc1ccc(Oc2ccc(C(F)(F)F)cn2)cc1` (stereo not given): the result was inactive.
Consider `CCSC(=O)N(CC(C)C)CC(C)C`, for which the outcome was inactive.
On to `O=C(c1ccc(O)cc1O)c1ccc(O)cc1O`, for which the AC50 is 34.6 µM (active).
In the case of `COC(=O)c1ccccc1C(=O)O`, the result was inactive.
Regarding `CCOC(=O)C(C)Oc1ccc(Oc2cnc3cc(Cl)ccc3n2)cc1` (stereo not given), the result was inactive.
The same measure, in the same setting: as for `CCOC(=O)c1ccc(O)cc1`, the entry is “inactive”; as for `OB(O)O`, “inactive”; as for `CCCCOCCOCCOCc1cc2c(cc1CCC)OCO2`, “inactive”.
Regarding `Oc1ccc(C(c2ccc(O)cc2)C(Cl)(Cl)Cl)cc1`, the half-maximal activity concentration (AC50) was 28.5 µM (active).
Consider `CCCCCCC(C)OC(=O)COc1nc(F)c(Cl)c(N)c1Cl` (stereo not given), for which the result was inactive.
In the case of `Cc1nn(C)c(Oc2ccccc2)c1C=NOCc1ccc(C(=O)OC(C)(C)C)cc1`, the AC50 was 7.02 µM (active).
For `CCOC(=O)COc1cc(-n2ncc(C(F)(F)F)c(C)c2=O)c(F)cc1Cl`, the result was inactive.
The same measure, in the same setting: the entry for `C#CCOC(=O)[C@@H](C)Oc1ccc(Oc2ncc(Cl)cc2F)cc1` is “inactive”.
Turning to `CCCCOC(=O)[C@@H](C)Oc1ccc(Oc2ccc(C(F)(F)F)cn2)cc1`, the result was inactive.
With `CCOC(=O)[C@H](C)Oc1ccc(Oc2nc3ccc(Cl)cc3o2)cc1`, the concentration at half-maximal activity (AC50) was 3.97 µM (active).
For `CCCN(CCC)c1c([N+](=O)[O-])cc(C(F)(F)F)c(N)c1[N+](=O)[O-]`, the AC50 was 36.2 µM (active).
Consider `CC(C)(C)[C@@H](O)[C@@H](Cc1ccc(Cl)cc1)n1cncn1`, for which the result was inactive.
For the molecule `CCC(O)=C1C(=O)CC(C(=O)O)CC1=O` (stereo not given), the outcome was inactive.
Turning to `CC(=O)[C@H]1CC[C@H]2[C@@H]3CCC4=CC(=O)CC[C@]4(C)[C@H]3CC[C@]12C`, the result was inactive.
Regarding `CCN(Cc1c(F)cccc1Cl)c1c([N+](=O)[O-])cc(C(F)(F)F)cc1[N+](=O)[O-]`, the outcome was inactive.
Regarding `COC(=O)c1ccc(I)cc1S(=O)(=O)NC(=O)Nc1nc(C)nc(OC)n1`, the outcome was inactive.
Consider `S=C(S)NCCNC(=S)S.[Mn+2].[S-]C([S-])=NCCN=C([S-])[S-].[Zn+2]`, for which the outcome was inactive.
Take `CC1(C)C(C=C(Cl)Cl)C1C(=O)OCc1cccc(Oc2ccccc2)c1` (stereo not given): the outcome was inactive.
For the molecule `O=C(O)c1ccccc1`, the outcome was inactive.
`CC(=O)S[C@@H]1CC2=CC(=O)CC[C@]2(C)[C@H]2CC[C@@]3(C)[C@@H](CC[C@@]34CCC(=O)O4)[C@H]12`: the outcome was inactive.
On to `CCOC(=O)C(C)Oc1ccc(Oc2nc3ccc(Cl)cc3o2)cc1` (stereo not given), for which the AC50 was 33.5 µM (active).
As for `C[C@]12CC[C@@H]3c4ccc(O)cc4C[C@@H](CCCCCCCCCS(=O)CCCC(F)(F)C(F)(F)F)[C@H]3[C@@H]1CC[C@@H]2O` (stereo not given in full), the outcome was inactive.
As to `CCOC(=O)NCCOc1ccc(Oc2ccccc2)cc1`, the outcome was inactive.
In the case of `COCCO`, the outcome was inactive.
